From PubChem BioAssay
Shown is part of a subset that was picked to be rich in hits.
mHTT-CaM PPI inh: disrupts binding of mutant huntingtin to calmodulin; P42858; AlphaScreen His-mHTT/GST-CaM binding, luminescence; inhibition, % at 15 µM; 190,000 compounds, 3.6% hits
Pf apPOL inh: Pf-apPOL DNA polymerase inhibition | Recombinant Pf-apPOL, molecular beacon fluorescence, 1.5 h | 210,000 compounds, 0.25% hits | inhibition, % at 10 µM
Numbers stand for hits; i = inactive; nt = not tested or not shown. Cut-off read from the data, not from the text of the source: active = inhibition above about 50%; inactive = the rest.

SMILES | mHTT-CaM PPI inh | Pf apPOL inh
CC(=O)N1c2c(cc(Br)cc2S(=O)(=O)Nc2cccc(C(F)(F)F)c2)CC1C (centres undefined) | i | i
O=C(NCCc1c[nH]c2ccccc12)c1csc(NS(=O)(=O)c2cccs2)n1 | i | i
CC(=O)NC1=NN(C(C)=O)C(C)(c2ccc(F)cc2)S1 (centres undefined) | i | i
O=C(CN1CCC2(CC1)N=C(c1ccc(F)cc1)C(=O)N2)Nc1ccccc1 | i | i
O=C(c1cc(F)ccc1Cl)N1CCc2nc(-c3ccc(Cl)cc3)ncc2C1 | i | i
Cc1ccnc(N2CCCC(C(=O)N3CCCCCC3)C2)n1 (centres undefined) | i | i
COc1cccc(N2C=C(C(=O)N3CCCCC3)S(=O)(=O)c3ccccc32)c1 | i | i
CCCCN(CCCNC(=O)CC(C(=O)N1CCc2ccccc21)n1ccnc1)c1ccccc1 (centres undefined) | 77 | i
O=[N+]([O-])c1cccc(C=Nc2cccc(O)c2)c1O | 74 | i
O=C(Nc1nnc2ccccn12)c1ccc(C(F)(F)F)cc1 | i | i
CCOC(=O)CNC(=O)N1CCN(Cc2nc3cccnc3n2-c2ccc(C)cc2)CC1 | i | i
O=C(Nc1nnc(C2CC(=O)N(c3ccc(F)cc3)C2)o1)c1ccccc1F (centres undefined) | 60.7 | i
CSc1nc2c(c(Nc3ccc(C)cc3)n1)CCC2 | i | i
O=C(O)COc1c(Br)cc(/C=C2\NC(=O)NC2=O)cc1Br | i | i
CCc1ccc(C(=O)Nc2ccc3c(c2)Sc2ncccc2C(=O)N3C)cc1 | i | i
O=C(c1ccc(F)c(Cl)c1)N1CCC(n2c(-c3ccoc3)nc3cccnc32)C1 (centres undefined) | 99.2 | i
Cc1ccc(C)n1-c1ccc(C(=O)O)cc1O | i | i
O=[N+]([O-])c1ccc(N=Cc2cc3c(cc2[N+](=O)[O-])OCO3)cc1 | i | i
COc1cccc(C2CC(c3ccc(OC)c(OC)c3OC)n3nnnc3N2)c1 (centres undefined) | i | i
COc1ccc(OC)c(N=Cc2c(O)n(-c3ccccc3OC)c(=O)c3ccccc23)c1 | i | i
CCCCCC(=O)N1C[C@@H](O)[C@H](n2cc(C3CC3)nn2)C[C@@H]1c1ccc(OC)cc1 | i | i
Cc1ccc(OCC(=O)NCC2(C)CCOCC2)cc1 | i | i
COc1ccc(C(CCN2CCCC(C)C2)c2c(OC)cc(OC)c3c(-c4ccccc4)cc(=O)oc23)cc1 (centres undefined) | 99.8 | i
CC(C)(C)c1ccc(C(N)=NOC(=O)CCOc2ccc(F)cc2)cc1 | nt | i
COCOCCn1cc(CN2CCS(=O)(=O)N(Cc3ccc(-c4ccc(F)cc4)cc3)C(CC(C)C)C2=O)nn1 (centres undefined) | 69 | i
SMILES | mHTT-CaM PPI inh | Pf apPOL inh
COc1ccc(OCC2c3cc(OC)c(OC)cc3CCN2C(=O)c2cccc(OC)c2)cc1 (centres undefined) | i | i
COc1cccc(C2C3=C(Nc4ncnn42)c2ccccc2OC3c2ccccc2OC)c1 (centres undefined) | 64 | i
Cc1ccc(Cl)cc1N1CCN(C(=O)c2noc3c2CCCC3)CC1 | 96 | i
OC[C@@H]1[C@@H](c2ccc(F)cc2)C(c2cccc(Cl)c2)=NN1c1ccccc1 | 71.7 | i
Cc1nn(Cc2ccccc2Cl)c(C)c1NC(=O)c1noc2c1CCCCC2 | i | i
COc1cc(Br)c(CN2CCN(c3ccccc3F)CC2)cc1OC | i | i
CC1c2cccn2CCN1C(=O)Nc1ccc(F)cc1F (centres undefined) | i | i
Cc1c(F)cccc1NC(=O)c1cnc(-c2ccc(F)cc2)nc1-c1ccncc1 | i | 77
CC(=O)Nc1ccc(N=Cc2cc3c(cc2[N+](=O)[O-])OCO3)cc1 | i | i
Cc1cc(C2C(C#N)=C(N)N(c3cccnc3)C3=C2C(=O)CCC3)c(C)s1 (centres undefined) | i | i
Cc1cc(C)nc(NS(=O)(=O)c2ccc(NC(=O)C3C(C=C(Cl)Cl)C3(C)C)cc2)n1 (centres undefined) | 67 | i
CCOCC(=O)N1CCCC(c2ccnc(Nc3ccc(OC)cc3)n2)C1 (centres undefined) | i | i
COCCC1CCN(C(=O)CCc2ccc(OC)cc2)CC1 | i | i
O=C(Nc1ccccc1F)N1CC2CCCN2c2ccccc21 (centres undefined) | i | i
O=C(NC1CCCCCC1)c1cccc(S(=O)(=O)N2CCCCCC2)c1 | i | i
O=C(Nc1ccc(F)cc1)N1CCn2cccc2C1Cc1ccccc1 (centres undefined) | 69.0 | i
Cc1ccc(N2CCC(NC(=O)Nc3cc(C)cc(C)c3)C2=O)cc1 (centres undefined) | i | i
CN(CC#CC(C)(C)O)Cc1ccccc1 | i | i
CSc1ccc(N2CC(c3nnc(NC(=O)c4cccs4)o3)CC2=O)cc1 (centres undefined) | 63.5 | i
O=C(/C=C/c1ccccc1)Nc1c2c(nn1-c1ccc(Cl)cc1)CSC2 | 56 | i
N#Cc1c(-c2ccc3c(c2)OCO3)nc(N2CCCCC2)[nH]c1=O | 62 | i
COc1cc(O)c(C(CCN2CCCC(C)C2)c2ccc(N(C)C)cc2)c(OC)c1 (centres undefined) | 55 | i
COc1cc(C(CCN2CCCC2)c2c(OC)cc(OC)c3c(-c4ccccc4)cc(=O)oc23)cc(OC)c1OC (centres undefined) | 58 | i
COc1ccc(CN2CCc3nc(Nc4ccc5c(c4)OCCO5)ncc3C2)cc1OC | i | i
Cc1cccc(CNC(=O)c2nn(C)c3c2CN(C(=O)c2ccc(F)cc2)CC3)c1 | 51.3 | i
SMILES | mHTT-CaM PPI inh | Pf apPOL inh
CCOC1=NN(c2ccc([N+](=O)[O-])cc2)C(=O)/C1=C/c1ccccc1OC | i | i
CCCCOC(=O)COc1ccc2c3c(c(=O)oc2c1)CCC3 | i | i
Cc1ccc(N=Cc2cc(Br)cc(Cl)c2O)c(N)c1 | 61 | i
COc1ccc(C2/C=C\CN(CC3CC3)[C@@H](Cc3ccccc3)C(=O)N2Cc2ccc(F)cc2)cc1 (some centres undefined) | i | i
COc1ccccc1/C=C1N=C(/C=C/c2cccc([N+](=O)[O-])c2)OC\1=O | i | i
COc1ccccc1N(C)c1cc2c(c3c1ccn3C)C1CCC2C1 (centres undefined) | 83 | i
Cc1cccc(N2CCN(C(=O)c3cccc([N+](=O)[O-])c3C)CC2)c1C | i | i
COc1ccc(S(=O)(=O)N=C2C=C(Nc3ccc(C)cc3)C(=O)c3ccccc32)cc1 | 75 | i
Cc1ccc(C)c(S(=O)(=O)n2nnc3cc(Cl)ccc32)c1 | i | i
O=C(CCSc1ccccc1)N1CCC(Cn2cccn2)CC1 | i | i
CN1CCc2cc(C(CNC(=O)Cc3cccc4ccccc34)N3CCOCC3)ccc21 (centres undefined) | 60.9 | i
Nc1ccc(-c2nc3ccc(-c4nc5ccc(N)cc5[nH]4)cc3[nH]2)cc1 | 51 | i
O=C(NCc1ccccc1C(F)(F)F)C1CCCN(c2cn[nH]c(=O)c2)C1 (centres undefined) | i | i
CCc1ccc(CNC(=O)c2cnn3c4c(cnc23)CC(C)CC4)cc1 (centres undefined) | i | i
CC(C)Oc1ccc(CNc2nc3ccncc3n(C(C)C)c2=O)cc1 | i | i
Cc1cccc(C2N(c3cccc(Cl)c3)C(=O)C3CCCN32)c1 (centres undefined) | i | i
Cc1nnc2ccc(NC(=O)Nc3cccc(F)c3)cn12 | i | i
O=C(NC(c1cccs1)c1ccc2cccnc2c1O)C1CCCCC1 (centres undefined) | 97.0 | i
NNc1nc(N)c2c(n1)-c1ccccc1CC21CCCCC1 | 100 | i
